Measurements from the supplement of paper PMC11150407.
Structures can show the parent of a compound that is named as a salt. Out of some 2,100 compounds screened, about 180 (8.6%) showed an effect of 50% or more. The entries come from a sample that favours strong results as a whole.

Tested on: MOLM1 and UCSD/AML1 (averaged)
Assay: cell viability relative to DMSO control (POC); higher = less growth inhibition
Settings: 1 µM; 72 h
Method: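 Primary viability screen in the 3q26 EVI1-high AML cell lines MOLM1 and UCSD/AML1 (1.5e3 cells/well, 384-well), compounds at 1 uM for 72 h. ATP CellTiter-Glo read-out given as percent of viable cells over DMSO control (POC), averaged over duplicates. DMSO was the negative control and 5 uM etoposide the positive control. This mapping covers the MicroSource Spectrum and Selleck anticancer libraries (drug names).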

In order of rising cell viability:
1. CN(C)Cc1c(C(=O)NCCOc2ccc(C(=O)NO)cc2)oc2ccccc12  1.01%
2. CCCCc1nc2cc(/C=C/C(=O)NO)ccc2n1CCN(CC)CC [SB939 (Pracinostat)]  1.57%
3. NC(=O)Nc1cc(-c2cccc(F)c2)sc1C(=O)N[C@H]1CCCNC1  5.84%
4. CC(C)C[C@@H](NC(=O)[C@H](C)NC(=O)CNC(=O)[C@@H](NC=O)C(C)C)C(=O)N[C@@H](C)C(=O)N[C@@H](C(=O)N[C@H](C(=O)N[C@H](C(=O)N[C@@H](Cc1c[nH]c2ccccc12)C(=O)N[C@H](CC(C)C)C(=O)N[C@@H](Cc1c[nH]c2ccccc12)C(=O)N[C@H](CC(C)C)C(=O)N[C@@H](Cc1c[nH]c2ccccc12)C(=O)N[C@H](CC(C)C)C(=O)N[C@@H](Cc1c[nH]c2ccccc12)C(=O)NCCO)C(C)C)C(C)C)C(C)C  5.86%
5. O=C(Cc1ccc(-c2ccc(OCCN3CCOCC3)cc2)cn1)NCc1ccccc1  8.82%
6. O=C(NC1CCNCC1)c1n[nH]cc1NC(=O)c1c(Cl)cccc1Cl  13.3%
7. COc1cc2c(cc1O)CC[C@@H]1[C@@H]2CC[C@]2(C)[C@@H](O)CC[C@@H]12 [2-Methoxyestradiol]  13.7%
8. C[C@@H](Oc1cc(-c2cnn(C3CCNCC3)c2)cnc1N)c1c(Cl)ccc(F)c1Cl  21.4%
9. CC(C)n1nc(-c2ccc3oc(N)nc3c2)c2c(N)ncnc21  21.6%
10. Cn1c(=O)c(F)c(Nc2ccc(I)cc2F)c2c(=O)n(C[C@@H](O)CO)cnc21  24.8%
11. COC(=O)Nc1ccc(-c2nc(N3CCOCC3)c3cnn(C4CCN(C(=O)OC)CC4)c3n2)cc1  25.9%
12. CCN(CC)CCCCNc1ncc2cc(-c3cc(OC)cc(OC)c3)c(NC(=O)NC(C)(C)C)nc2n1  36.8%
13. c1ccc2c(-c3cnn4cc(-c5ccc(N6CCNCC6)cc5)cnc34)ccnc2c1  37.8%
14. NC(=O)Nc1sc(-c2ccc(F)cc2)cc1C(N)=O  42.3%
15. COc1c(C)c2c(c(O)c1C/C=C(\C)CCC(=O)O)C(=O)OC2 [Mycophenolic (Mycophenolate)]  42.4%
16. Cc1ccc(NC(=O)c2cccc(C(C)(C)C#N)c2)cc1Nc1ccc2ncn(C)c(=O)c2c1  42.7%
17. COc1c(C)c2c(c(O)c1C/C=C(\C)CCC(=O)O)C(=O)OC2  44%
18. COc1c(C)c2c(c(O)c1C/C=C(\C)CCC(=O)OCCN1CCOCC1)C(=O)OC2 [Mycophenolate mofetil (CellCept)]  53%
19. CCN1CCN(Cc2ccc(-c3cc4c(N[C@H](C)c5ccccc5)ncnc4[nH]3)cc2)CC1  53.4%
20. CC/C(=C(\c1ccccc1)c1ccc(OCCN(C)C)cc1)c1ccccc1 [Tamoxifen Citrate (Nolvadex)]  53.6%
21. Nc1nc(Nc2ccc(S(N)(=O)=O)cc2)nn1C(=O)c1c(F)cccc1F  53.8%
22. C[C@H](NC(=O)Cc1cc(F)cc(F)c1)C(=O)N[C@H](C(=O)OC(C)(C)C)c1ccccc1  76.1%
23. O=C(c1ccc(OCCN2CCCCC2)cc1)c1c(-c2ccc(O)cc2)sc2cc(O)ccc12  83.3%
24. COC1=C(OC)C(=O)C(C/C=C(\C)CC/C=C(\C)CC/C=C(\C)CC/C=C(/C)CC/C=C(\C)CC/C=C(\C)CC/C=C(\C)CC/C=C(\C)CC/C=C(\C)CCC=C(C)C)=C(C)C1=O  85.7%
25. CC1(O)CC2C(CC1O)C2(C)C (stereo not given)  87.5%
26. COc1cc2ccc(=O)oc2c(O)c1O  88.3%
27. CCC(=O)OC1[C@@H]2CC3=C4CC(=O)O[C@@H](c5ccoc5)[C@]4(C)CCC3[C@@](C)(C2=O)[C@@H](CC(=O)OC)C1(C)C (stereo not given in full)  88.5%
28. C#CCCCCCCCCCCCC(O)CC(O)COC(C)=O (stereo not given)  88.5%
29. NCCC(=O)N[C@@H](Cc1c[nH]cn1)C(=O)O  89.7%
30. CC(=O)O[C@H]1C[C@@H](OC(C)=O)C(C)(C)C2CC(=O)[C@]3(C)C(CC[C@@]4(C)[C@H](C(=O)O)OC(=O)C5OC543)[C@]21C (stereo not given in full)  89.8%
31. CCCc1cc(OC)c2c(c1)OCO2  90.2%
32. CC(=O)O[C@@H]1C[C@H]2C(C)(C)[C@@H](O)CC[C@]2(C)[C@H]2CC[C@@]3(C)[C@H](c4ccoc4)OC(=O)[C@H]4O[C@]43[C@@]21C [beta-DIHYDROGEDUNOL]  90.3%
33. CC(C)(C)Cn1c(N)nc2ccc(-c3[nH]c(C(C)(C)C)nc3-c3ccc(F)cc3)nc21  91%
34. CC(=O)O[C@H]1CC[C@]2(C)[C@H]3CC[C@@]4(C)[C@H](c5ccoc5)OC(=O)[C@H]5O[C@]54[C@]3(C)[C@H](OC(C)=O)C[C@H]2C1(C)C [3beta-ACETOXYDEOXODIHYDROGEDUNIN]  91.2%
35. C[C@]12CC[C@@H]3c4ccc(O)cc4CC[C@H]3[C@@H]1CC[C@@H]2O  91.5%
36. NC(Cn1ccc(=O)c(O)c1)C(=O)O (stereo not given)  92.7%
37. COc1ccc([C@@H]2CC(=O)c3c(O)cc(O[C@@H]4O[C@H](CO[C@@H]5O[C@@H](C)[C@H](O)[C@@H](O)[C@H]5O)[C@@H](O)[C@H](O)[C@H]4O)cc3O2)cc1O  92.8%
38. CC(C)c1cccc(=O)c(O)c1  93.6%
39. NC1(C(=O)O)CCCC1  93.7%
40. CC(O)Cn1cnc2c1c(=O)n(C)c(=O)n2C (stereo not given)  94.4%
41. CC(=O)O[C@H]1C[C@@H](OC(C)=O)C(C)(C)[C@@H]2C[C@@H](OC(C)=O)[C@@]3(C)C4=CC(=O)O[C@@H](c5ccoc5)[C@]4(C)CC[C@@H]3[C@@]12C  94.5%
42. c1ccc(-c2nn3c(c2-c2ccnc4cc(OCCN5CCOCC5)ccc24)CCC3)nc1  94.6%
43. COC1=CC(=O)C(O)=C/C1=C\C=C\c1ccccc1  95%
44. O=C(c1ccc(OCCN2CCCCC2)cc1)c1c(-c2ccc(O)cc2)sc2cc(O)ccc12 [Evista (Raloxifene Hydrochloride)]  95.1%
45. COc1cc(-c2coc3cc(OCc4ccccc4)c(OC)c(O)c3c2=O)cc(O)c1OC  95.2%
46. COc1c(O)cc2oc3cc(O)c(CC=C(C)C)c(O)c3c(=O)c2c1CC=C(C)C [alpha-MANGOSTIN]  95.2%
47. NC1=NCCN1CC(=O)O  95.6%
48. CC1(C)CC2C1CCC1(C)OC1CCC2(C)O (stereo not given)  95.8%
49. O=C(Cc1cccs1)N[C@@H]1C(=O)N2C(C(=O)[O-])=C(C[n+]3ccccc3)CS[C@H]12  96.4%
50. C[C@]12CC[C@@H]3c4ccc(O)cc4CC[C@H]3[C@@H]1CC[C@@H]2O [Estradiol]  96.7%
51. COc1ccc2c(c1)CC[C@@H]1[C@@H]2CC[C@]2(C)[C@@H](O)CC[C@@H]12  96.8%
52. COc1cc(C(=O)NCc2ccc(OCCN(C)C)cc2)cc(OC)c1OC  97.1%
53. Cc1cc(O)c(C)c(O)c1C(=O)O  97.3%
54. C=CCSCC=C  97.3%
55. CCN(CC)CCNC(=O)COc1ccc(OC)cc1  97.5%
56. CCCCOc1ccc(OCCCN2CCOCC2)cc1  97.5%
57. COC(=O)C[C@H]1C(C)(C)C(=O)[C@@H]2CC3C4=CC(=O)O[C@@H](c5ccoc5)[C@]4(C)CC[C@@H]3[C@@]1(C)C2=O (stereo not given in full)  98.6%
58. COc1ccc2oc(-c3ccccc3)c(OC)c(=O)c2c1  98.7%
59. COc1ccc(-c2coc3cc(O)ccc3c2=O)c(O)c1O  99.7%
60. COc1cc2c3cc1Oc1cc(ccc1O)C[C@@H]1c4c(cc(OC)c(O)c4Oc4ccc(cc4)C[C@@H]3N(C)CC2)CC[N+]1(C)C  100%
61. CC(=O)N[C@@H](Cc1c[nH]c2ccccc12)C(N)=O  101%
62. COc1ccc(-c2coc3c(OC)c(OC)cc(O)c3c2=O)cc1  101%
63. COc1cc(OC)c2c(OC)c(-c3ccc4c(c3)OCO4)c(=O)oc2c1  101%
64. O=C(O)C1CC([C@@H]2CCCCN2)CN2CCCCC12 (stereo not given in full)  101%
65. C[C@]1(c2nc3c(C(N)=O)cccc3[nH]2)CCCN1 [ABT-888 (Veliparib)]  101%
66. C[C@H](NC(=O)Cc1cc(F)cc(F)c1)C(=O)N[C@@H]1C(=O)N(C)c2ccccc2-c2ccccc21  101%
67. CC1(C)CC[C@]2(C(=O)O)CC[C@]3(C)C(=CCC4[C@@]5(C)CC[C@@H](O)C(C)(C)C5CC[C@]43C)C2C1 (stereo not given in full)  102%
68. CC1=CC(=O)CC(C)(C)C1(O)/C=C/C(C)=C\C(=O)O (mixture of isomers) [ABSCISIC ACID (cis,trans; +/-)]  102%
69. O=Cc1ccccc1O[C@@H]1O[C@H](CO)[C@@H](O)[C@H](O)[C@H]1O  102%
70. Cn1c(=O)c2c(ncn2CC(O)CO)n(C)c1=O (stereo not given)  103%
71. CC12CCC3C(CC3(C)C)C(C)(CCC1=O)O2 (stereo not given)  103%
72. COC1=CC(=O)C(C(=O)c2ccccc2)=CC1=O  103%
73. CC(=O)CCCCn1c(=O)c2c(ncn2C)n(C)c1=O  104%
74. OC[C@H]1O[C@@H](O[C@H]2[C@H](O)[C@@H](O)[C@@H](O)O[C@@H]2CO)[C@H](O)[C@@H](O)[C@@H]1O  105%
75. COc1cc(C(C)=O)cc(OC)c1O  105%
76. COC(=O)C(Cc1ccccc1)NC(=O)/C(=C1/OC(=O)C(c2ccccc2)=C1O)c1ccccc1 (stereo not given)  105%
77. COc1ccc(-c2cc(=O)c3c(OC)c(OC)c(OC)cc3o2)cc1OC  105%
78. COc1cc(OC)c2c(c1)OC(c1ccccc1)CC2=O (stereo not given)  105%
79. CC/C(=C(\c1ccccc1)c1ccc(OCCN(C)C)cc1)c1ccccc1  105%
80. CC(=O)N[C@@H](Cc1c[nH]c2ccccc12)C(=O)O  106%
81. CC[C@H](/C=C/[C@@H](C)[C@H]1CC[C@H]2[C@@H]3CCC4=CC(=O)CC[C@]4(C)[C@H]3CC[C@]12C)C(C)C  108%
82. COC(=O)c1c(C)c2c(c(C)c1O)OC(=O)c1c(C)c(Cl)c(O)c(Cl)c1O2  108%
83. Cc1ccc(C(=O)Nc2ccc(S(=O)(=O)O)c3cc(S(=O)(=O)O)cc(S(=O)(=O)O)c23)cc1NC(=O)c1cccc(NC(=O)Nc2cccc(C(=O)Nc3cc(C(=O)Nc4ccc(S(=O)(=O)O)c5cc(S(=O)(=O)O)cc(S(=O)(=O)O)c45)ccc3C)c2)c1  111%
84. Cc1cc(O)cc(O)c1C(=O)O  115%
85. C=CCSCC(N)C(=O)O (stereo not given)  121%
